Experimental findings from PubChem BioAssay (Tox21) are described below.

Inconclusive results are not listed. Where a call stands in place of a potency, no number is given. Values without a mark were called inactive. Active and inactive are the calls of the source. Unless noted, calls follow the shape of the dose curve; as a rule, active = well fitted curve in the direction sought with a large enough effect in the repeat runs; inconclusive = weak or mixed curves; inactive = no such curve, though single readings can be large; an effect the other way counts as inactive or inconclusive.

Assay [1] is described as follows: qHTS assay to identify small molecule agonists of the RXR signaling pathway - cell viability counter screen (AID 1159529). Also: nearly all actives have a fitted effect of over 50% in size. Also: potency is read from the fitted curve at half-maximal effect. As to activity change, negative = cytotoxicity: series mostly up to about 77 µM. In outline: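 Compounds dissolved in DMSO were pinned onto HEK 293T cells carrying a beta-lactamase reporter under RXR-alpha control and incubated 16 hr. Cytotoxicity was then quantified by CellTiter-Glo luminescence.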
(Quantitative high-throughput screening tests each substance at several concentrations.)

A short description of assay [2]: qHTS assay to identify small molecule antagonists of the retinoid acid receptor (RAR) signaling pathway - cell viability counter screen (AID 1159551). Also: nearly all actives have a fitted effect of over 35% in size. An outline of the steps: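 In this counter screen, the RARE-luciferase line C3RL4 was exposed for 6 h at 37 C and 5% CO2 to compounds with retinol at 1 uM final. Cellular ATP, read by luminescence, served as the viability measure.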

Assay [3] can be described thus: qHTS assay to identify small molecule antagonists of the retinoic acid receptor (RAR) signaling pathway (AID 1159552; also: nearly all actives have a fitted effect of over 50% in size; also: potency is read from the fitted curve at half-maximal effect). An outline of the steps:
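Test chemicals and DMSO controls were pin-transferred onto C3RL4 cells a day after seeding; retinol (1 uM final) followed at once. Luminescent reporter output was quantified after 6 hr of co-incubation and 30 min with detection reagent.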

The nature of assay [4]: qHTS assay to identify small molecule agonists of the retinoic acid receptor (RAR) signaling pathway (AID 1159553). Also: potency is read from the fitted curve at half-maximal effect. In outline: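 In this cell-based screen, 1,000 C3RL4 cells per well were cultured overnight, dosed with test chemicals in DMSO for 6 hr, and assessed for RARE luciferase luminescence.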
Assay [5] can be described thus: qHTS assay to identify small molecule antagonists of the estrogen related receptor (ERR) signaling pathway - cell viability counter screen (AID 1224818). Also: series mostly up to about 46 µM. An outline of the steps: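 Viability of ERR cells, CellTiter-Fluor fluorescence; 17.5 h compound exposure at 37 C, DMSO vehicle; 30 min reagent incubation at 37 C/5% CO2.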
Assay [6] can be described thus: qHTS assay to identify small molecule antagonists of the estrogen related receptor (ERR) signaling pathway (AID 1224819; also: series mostly up to about 46 µM; nearly all actives have a fitted effect of over 50% in size). In outline: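 Seed ERR cells 2,000/well; rest 6 h at 37 C/5% CO2; pin compounds in DMSO; incubate 18 h at 37 C; add One-Glo; wait 30 min at room temperature; measure luminescence.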
Assay [7] is described as follows: qHTS assay to identify small molecule agonists of the estrogen related receptor (ERR) signaling pathway (AID 1224820). An outline of the steps:
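After 6 h plating (2,000 cells/well) and 18 h compound treatment at 37 C, ERR cells were lysed with One-Glo and luminescence read after 30 min at room temperature.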

Assay [8] has as its system estrogen-related receptor alpha (ERRalpha) with PGC-1alpha coactivator, human. In words: qHTS assay to identify small molecule antagonists of the estrogen related receptor signaling pathway with the pleiotropic PPARgamma coactivator (PGC) (AID 1224821; calls by dose curve;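 also: series mostly up to about 46 µM; lower luminescence signal means antagonism of PGC/ERR signalling; nearly all actives have a fitted effect of over 50% in size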). In outline:
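Luminescence from One-Glo luciferase reagent (30 min, room temperature) measured after 18 h compound treatment at 37 °C. Cells carry the PGC/ERR reporter and were seeded 6 h prior to dosing.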

Assay [9] can be described thus: qHTS assay to identify small molecule agonists of the estrogen related receptor signaling pathway with the pleiotropic PPARgamma coactivator (PGC) (AID 1224823). An outline of the steps:
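Luminescence from One-Glo reagent (30 min, room temperature) was read after 18 h compound treatment at 37 C of PGC/ERR cells plated 6 h beforehand; compounds delivered in DMSO by pin tool.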

Turning to `C=CC1CO1` (configuration not stated), the Potency entry in assay [1], in assay [3] and in [4] was “inactive” throughout. The compound was called inactive in assay [2].
For the compound `C[C@]12C(=O)OC(=O)[C@H]1[C@H]1C=C[C@@H]2C1`, the compound was called inactive in assay [2]. Besides, the Potency entry in assay [3] is “inactive”.
Consider `CC(C)C1=CC2=CC[C@@H]3[C@](C)(CCC[C@@]3(C)C(=O)O)[C@H]2CC1`, for which the compound was called inactive in assay [2]. Further, the Potency result in assay [3] and in [4] was “inactive” throughout.
With `CCCCCCCCCCCCOCCOS(=O)(=O)O`, the Potency in assay [1] is 19.5 µM (active). Moreover, the result in assay [2] was inactive. Besides, the Potency result in [3] and in [4] was “inactive” each time.
As to `CCCOc1ccc2c(c1)CC[C@@H]1[C@@H]2CC[C@]2(C)C(OC)CC[C@@H]12` (some centres not stated), the call in assay [2] was inactive. In addition, the Potency result in assay [3] and in assay [4] was “inactive” throughout.
Regarding `CC1(O)CSC(C)(O)CS1` (configuration not stated), the Potency entry in assay [1], in assay [3] and in assay [4] was “inactive” in each case. Besides, the compound was called inactive in [2].
On to `Nc1ccc(Oc2ccc(N)c(N)c2)cc1`, for which the Potency result in assay [1] and in [3] was “inactive” throughout. For the same compound, the Potency in assay [4] was 1.72 µM (active).
On to `CCOC(=O)C1CC(=O)C(=C(O)C2CC2)C(=O)C1` (configuration not stated), for which the Potency result in assay [1], in [3] and in [4] was “inactive” in each case. Moreover, the result in [2] was inactive.
For `COc1cc2c(cc1N)oc1ccccc12`, in [2], the outcome was inactive. In assay [3], the Potency result is “inactive”. In addition, the Potency in assay [4] is 12.5 µM (active).
Regarding `CCCCOc1cc(C(=O)NCCN(CC)CC)c2ccccc2n1`, the result in [2] was inactive. Further, the Potency entry in [3] and in assay [4] was “inactive” in each case.
In the case of `ICCc1ccccc1`, in assay [2], the outcome was inactive.
The same measure, in the same setting: the entry for `CCCCCCCCCC#N` is “inactive”.
As for `Cc1ccc(C=O)s1`, in assay [2], the compound was called inactive. In addition, in [3], the Potency entry was “inactive”.
Turning to `CC(C)(C)c1ccc(OC(=O)c2ccccc2O)cc1`, the Potency was 49 µM (active) in assay [1] and 1.09 µM (active) in [4]. Besides, in assay [2], the compound was classed as inactive. In addition, the Potency result in assay [3] is “inactive”.
Consider `CN1CCN(C2=Nc3ccccc3Oc3ccc(Cl)cc32)CC1`, for which the compound was classed as inactive in assay [2], in assay [5], in [6], in assay [7], in assay [8] and in [9]. The Potency result in assay [3] and in assay [4] was “inactive” in each case.
In the case of `CCOC(=O)CS`, the Potency entry in assay [1] and in assay [4] was “inactive” in each case. Moreover, the Potency in assay [3] is 28.1 µM (active).
Consider `COc1ccc(S(=O)(=O)Nc2nnc(CC(C)C)s2)cc1`, for which the Potency entry in [1], in assay [3] and in assay [4] was “inactive” in each case. The result in [2] was inactive.
Consider `O=C(O)C(=O)Cc1c[nH]c2ccccc12`, for which the Potency entry in [1] and in assay [3] was “inactive” each time. In addition, the compound was classed as inactive in [2]. Besides, the Potency in [4] is 34.4 µM (active).
`CCN(CCCc1ccccc1)CCCc1ccccc1`: the result in assay [2] was inactive. Besides, the Potency result in assay [3] and in assay [4] was “inactive” each time.
As for `CCC(=O)c1ccc2c(c1)N(CCCN(C)C)c1ccccc1S2`, the call in [2] was inactive. The Potency result in assay [4] was “inactive”.
On to `Cc1nc(N)nc(N)c1-c1ccc(Cl)c(Cl)c1`, for which the compound was classed as inactive in assay [2]. For the same compound, the Potency entry in assay [3] and in assay [4] was “inactive” throughout.
`CCCCCCOc1ccc(N)cc1`: the outcome in assay [2] was inactive. The Potency result in assay [3] was “inactive”. Further, in assay [4], the Potency was 10.9 µM (active).
With `CC1=C(CC(=O)O)c2cc(F)ccc2/C1=C\c1ccc(S(C)(=O)=O)cc1`, the Potency entry in [1], in assay [3] and in assay [4] was “inactive” in each case. Also, the compound was classed as inactive in assay [2], in [5], in assay [6], in assay [7], in assay [8] and in [9].
Take `CCc1cc2cc(OC)c(OC)cc2c(Cc2ccccc2)n1`: the Potency result in assay [1] and in [4] was “inactive” each time.
Consider `CCCCc1ccc2nc(NC(=O)OC)[nH]c2c1`, for which the Potency result in assay [1] and in assay [3] was “inactive” throughout. For the same compound, in [2], the compound was called inactive. For the same compound, the Potency in [4] is 8.41 µM (active).
With `C[C@]12CCC(=O)C=C1CC[C@@H]1[C@@H]2CC[C@@]2(C)[C@H]1CC[C@]2(O)C(=O)CO`, the Potency result in assay [1], in assay [3] and in assay [4] was “inactive” throughout. The result in assay [2], in [5], in assay [6], in [7], in [8] and in [9] was inactive.
Consider `CC1(C)O[C@@H]2C[C@H]3[C@@H]4CCC5=CC(=O)CC[C@]5(C)[C@@]4(F)[C@@H](O)C[C@]3(C)[C@]2(C(=O)CCl)O1`, for which the outcome in assay [2] was inactive. For the same compound, the Potency result in assay [4] was “inactive”.
For the compound `CCNCCO`, the Potency entry in [1], in assay [3] and in assay [4] was “inactive” throughout. The compound was called inactive in assay [2].
With `Cc1ccccc1C(=O)Nc1ccc(C(=O)N2CCCC(O)c3cc(Cl)ccc32)c(C)c1` (configuration not stated), the Potency result in assay [1] and in assay [4] was “inactive” throughout. For the same compound, in [2], the result was inactive.
`Nc1ccc2ccccc2c1S(=O)(=O)O`: the Potency result in assay [1] and in [3] was “inactive” each time. The compound was classed as inactive in assay [2]. Moreover, in [4], the Potency is 24.8 µM (active).
`CN(CCCN1c2ccccc2CCc2ccccc21)CC(=O)c1ccc(Cl)cc1`: in assay [2], the outcome was inactive. Further, the Potency result in assay [3] is “inactive”.
On to `Cc1nc(-c2ccccn2)ncc1C(=O)Nn1cc(C)c2cc(F)ccc21`, for which the compound was called inactive in [2]. For the same compound, in assay [3], the Potency entry was “inactive”.
Regarding `CC(C)NC[C@@H](O)COc1cccc2ccccc12`, the outcome in assay [2] was inactive. The Potency result in [3] and in assay [4] was “inactive” throughout.
With `CCOc1ccccc1N`, the Potency entry in assay [1], in assay [3] and in assay [4] was “inactive” in each case. In addition, the call in assay [2] was inactive.
Turning to `CCCCCCCCc1ccc(S(=O)(=O)O)cc1`, in assay [1], the Potency is 24.3 µM (active). Also, the result in [2] was inactive. Further, the Potency result in [3] and in assay [4] was “inactive” throughout.
With `CCOC(=O)COc1ccc2c(c1)CC(NCC(O)c1cccc(Cl)c1)CC2` (configuration not stated), the compound was classed as inactive in assay [2]. The Potency result in assay [3] and in assay [4] was “inactive” each time.
Regarding `CN(C)C(=O)NC1(c2ccccc2)CCN(CCC[C@]2(c3ccc(Cl)c(Cl)c3)CCCN(C(=O)c3ccccc3)C2)CC1`, the activity change, negative = cytotoxicity in assay [2] is -1.37% [at 19 µM].
